Test results as given in the supplement of paper PMC3334620.
Over roughly 33,000 sequences, “E-score (-0.5 to 0.5)” has its median near -0.016; the highest 2% begin near 0.3. This excerpt belongs to a sample that is enriched for the highest values.

Molecular target: T1, Yer184c (UniProt P39961)
T1 sequence: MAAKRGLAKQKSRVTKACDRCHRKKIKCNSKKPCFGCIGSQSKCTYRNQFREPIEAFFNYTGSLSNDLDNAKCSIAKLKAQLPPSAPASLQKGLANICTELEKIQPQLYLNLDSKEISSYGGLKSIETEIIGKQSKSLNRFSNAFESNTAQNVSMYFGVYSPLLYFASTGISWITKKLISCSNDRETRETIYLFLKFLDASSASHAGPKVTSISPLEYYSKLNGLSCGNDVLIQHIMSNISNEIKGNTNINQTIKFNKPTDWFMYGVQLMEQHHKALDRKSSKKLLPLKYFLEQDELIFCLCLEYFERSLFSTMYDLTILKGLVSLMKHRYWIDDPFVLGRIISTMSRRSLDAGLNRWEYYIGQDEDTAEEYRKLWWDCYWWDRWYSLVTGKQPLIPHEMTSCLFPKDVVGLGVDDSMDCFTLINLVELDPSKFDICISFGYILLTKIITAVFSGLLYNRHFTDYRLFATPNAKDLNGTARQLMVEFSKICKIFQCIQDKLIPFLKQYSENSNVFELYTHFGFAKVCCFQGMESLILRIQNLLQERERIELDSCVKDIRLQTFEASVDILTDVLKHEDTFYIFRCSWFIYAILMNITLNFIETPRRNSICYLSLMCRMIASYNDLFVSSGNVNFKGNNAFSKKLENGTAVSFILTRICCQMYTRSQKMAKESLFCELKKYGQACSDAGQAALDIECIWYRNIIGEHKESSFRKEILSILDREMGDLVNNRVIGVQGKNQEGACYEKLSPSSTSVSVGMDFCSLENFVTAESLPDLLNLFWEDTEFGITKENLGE
Test: PBM E-score (8-mer binding enrichment) (E-score (-0.5 to 0.5)); higher = stronger / more preferred TF binding
Details: protein concentration: 100 nM; construct: GST-full length
Experimental: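 Universal 'all 10-mer' protein binding microarrays (Agilent AMADID 015681) probed with GST-tagged S. cerevisiae TFs (full-length or DBD) made by in vitro transcription/translation (PURExpress), about 100-200 nM. Bound TF was detected with fluorescent anti-GST. Each ungapped 8-mer (which stands for itself and its reverse complement) is scored by the PBM enrichment score (E-score), a modified Wilcoxon-Mann-Whitney statistic from -0.5 to +0.5, computed with the Universal PBM Analysis Suite. Scale: above 0.35 generally sequence-specific binding.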

First: ATTTCCAC
Second: ACTTCCGC
The “PBM E-score” value of the first is lower: 0.067 for the first, 0.166 for the second.

Compared with ATTTCCGC, AAAAGCCG is lower in “PBM E-score” value: 0.307 for the first, 0.244 for the second.

Going from GATCTCGA to CAGTTGAC, the “PBM E-score” value falls from 0.115 to -0.0401.

Compared with ACATCTCG, GGGATAAA is higher in “PBM E-score” value: 0.00537 for the first, 0.195 for the second.

First: AAATTATT
Second: ACGCAATA
The “PBM E-score” value of the first is higher: 0.212 for the first, 0.135 for the second.

Compared with AGAGCTCA, GTACTATA is higher in “PBM E-score” value: -0.142 for the first, 0.176 for the second.

First: ATGGCGTA
Second: TCTCCGAA
The “PBM E-score” value of the first is lower: -0.111 for the first, 0.325 for the second.

Compared with TATCCGAA, TATCCGCA is lower in “PBM E-score” value: 0.386 for the first, 0.293 for the second.

Going from CATCCGAA to GCTCCGAA, the “PBM E-score” value falls from 0.338 to 0.298.

Going from CCTCCGAA to GATCCGAA, the “PBM E-score” value rises from 0.0955 to 0.375.

Compared with GATCCAAA, CATCCGAG is higher in “PBM E-score” value: 0.196 for the first, 0.212 for the second.

First: GATCCGAC
Second: AATCCGAA
The “PBM E-score” value of the first is lower: 0.0808 for the first, 0.0989 for the second.

Going from CATCCGAC to AACAAGAA, the “PBM E-score” value rises from 0.247 to 0.257.

Going from AAGATTAT to GCATTGCC, the “PBM E-score” value falls from 0.106 to -0.0318.

Going from AGACTCTA to AGGCATGG, the “PBM E-score” value rises from -0.124 to -0.0826.

Compared with TCGCTAAA, GTCTTTCA is lower in “PBM E-score” value: 0.0346 for the first, -0.0723 for the second.

Going from CCGGCCAC to AACTGCTC, the “PBM E-score” value falls from 0.24 to -0.0494.

Compared with GCCGTTAC, GTTCTGGA is lower in “PBM E-score” value: 0.119 for the first, 0.0262 for the second.

Compared with CGACGCCG, CCGACTGA is lower in “PBM E-score” value: 0.239 for the first, 0.00051 for the second.

Going from CCGACTTC to CCGACTTA, the “PBM E-score” value rises from -0.243 to 0.304.

First: TGTTTCAA
Second: ACGCGCAA
The “PBM E-score” value of the first is lower: 0.153 for the first, 0.156 for the second.

First: AGTCCCCC
Second: AATAGCGG
The “PBM E-score” value of the first is lower: -0.483 for the first, 0.0178 for the second.

Going from ATCCGGTC to ATGCGGCC, the “PBM E-score” value falls from 0.214 to 0.109.

Going from ATCCGGTA to ATCCGGCC, the “PBM E-score” value rises from 0.206 to 0.358.

Compared with ATCCGACG, ATACGGCC is lower in “PBM E-score” value: 0.155 for the first, 0.153 for the second.

Going from ATCCGGTG to ATGCGGCG, the “PBM E-score” value falls from 0.353 to 0.0251.

Going from ATCCGGCG to ATTTGGCA, the “PBM E-score” value falls from 0.321 to 0.0517.

Going from GTGCACAC to TGGCATAA, the “PBM E-score” value rises from -0.194 to 0.139.

Going from CTGGCTCA to ACCAAAGC, the “PBM E-score” value rises from -0.00502 to 0.0124.

First: CAGCCCTA
Second: CATGGCGC
The “PBM E-score” value of the first is higher: -0.0337 for the first, -0.0606 for the second.

Going from GCCAAAAA to CGGTAAAC, the “PBM E-score” value falls from 0.234 to 0.216.

Compared with ATATAAAA, TGATAAAA is lower in “PBM E-score” value: 0.278 for the first, 0.178 for the second.

Compared with GTATAAAA, GGGTAAAA is lower in “PBM E-score” value: 0.325 for the first, 0.143 for the second.

Compared with GGATAAAA, CGGTAAAA is higher in “PBM E-score” value: 0.248 for the first, 0.305 for the second.

First: GTATAAAC
Second: TGGTAAAA
The “PBM E-score” value of the first is higher: 0.256 for the first, 0.203 for the second.

First: AGGTAAAG
Second: CGGTAAAG
The “PBM E-score” value of the first is lower: 0.106 for the first, 0.314 for the second.

Going from CGATAAAA to AAGTTTGG, the “PBM E-score” value falls from 0.333 to 0.113.

Compared with ATCCTCGG, CCAAAGCG is lower in “PBM E-score” value: 0.218 for the first, -0.0768 for the second.

Going from ACAACCGA to AAGGCGTG, the “PBM E-score” value falls from 0.261 to -0.149.

First: ATATTGGC
Second: GGGCAACC
The “PBM E-score” value of the first is higher: -0.0624 for the first, -0.121 for the second.

Compared with CCCCAGGG, CACGGGGC is higher in “PBM E-score” value: -0.297 for the first, -0.0464 for the second.

Compared with TAATCTGA, ATCCGTTA is higher in “PBM E-score” value: -0.00734 for the first, 0.367 for the second.

Compared with ATCCGTTC, GTCCGTTA is lower in “PBM E-score” value: 0.29 for the first, 0.207 for the second.
